Data as given in PubChem BioAssay (NCATS).
Results filed as inconclusive are left out. Unmarked numbers belong to inactive results. Active and inactive are the calls of the source. Calls follow the shape of the dose curve; as a rule, active = well fitted inhibition curve with a large enough effect; inconclusive = small, poorly fitted or top-dose-only effect; inactive = flat fitted curve, though single readings scatter.

System: C2A
Assay: qHTS profiling for inhibitors of Plasmodium falciparum proliferation (AID 504749); also: nearly all actives have a fitted effect of over 60% in size;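 as to activity, negative = inhibition: 0% = DMSO vehicle and full inhibition = artemisinin control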
Details: P. falciparum in erythrocytes, SYBR Green DNA, 72 h; series mostly up to 28.7 µM; activity, negative = inhibition: at the top concentration
Method in brief: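 SYBR Green fluorescence of parasite DNA, read after lysis and overnight dark incubation, measured growth over 72 h in erythrocyte culture at 0.3% parasitemia and 2.5% hematocrit. Data normalised to DMSO and 0.29 uM artemisinin, with plate-drift correction.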
Potency is read from the fitted curve at half-maximal effect.

Compound | activity, negative = inhibition [%] | Potency
CC1NCCOC1c1ccccc1 (stereo not drawn) | -0.213 | 
CCCC(C)(COC(N)=O)COC(=O)NC(C)C (stereo not drawn) | 3.19 | 
N#CC(C#N)=Cc1ccc(O)c(O)c1 | -20.6 | 
O=c1[nH]c2ccccc2n1CCCN1CCC(n2c(=O)[nH]c3cc(Cl)ccc32)CC1 |  | 11.2 µM (active)
Nc1ccncc1 | -0.702 | 
CC(=O)[C@H]1CC[C@H]2[C@@H]3CC[C@H]4C[C@H](O)CC[C@]4(C)[C@H]3C(=O)C[C@]12C | 2.51 | 
CCC(C(N)=O)N1CCCC1=O (stereo not drawn) | 0.992 | 
CN(C)CCc1ccc(O)cc1 | -4.3 | 
NCC(CC(=O)O)c1ccc(Cl)cc1 (stereo not drawn) | 0.686 | 
C=C1CC[C@@]2(O)[C@H]3Cc4ccc(O)c5c4[C@@]2(CCN3CC2CC2)[C@H]1O5 | -12.7 | 
NP(N)(=O)NC(=O)c1ccc(F)cc1 | -1.71 | 
CC[N+]1(C)CCCC(OC(=O)C(O)(c2ccccc2)c2ccccc2)C1 (stereo not drawn) | 0.0039 | 
CC(=O)Nc1cc([As](=O)(O)O)ccc1O | -8.46 | 
CC(C)CC(N(C)C)C1(c2ccc(Cl)cc2)CCC1 (stereo not drawn) | 5.42 | 
CCC(COC(=O)c1cc(OC)c(OC)c(OC)c1)(c1ccccc1)N(C)C (stereo not drawn) | -9.85 | 
NN=C(N)N | 0.307 | 
CC(=O)[C@H]1CC[C@H]2[C@@H]3CC[C@H]4C[C@](C)(O)CC[C@]4(C)[C@H]3CC[C@]12C | 2.56 | 
CCOC(=O)C1(c2ccccc2)CCN(CCC(C#N)(c2ccccc2)c2ccccc2)CC1 |  | 3.55 µM (active)
C=C(C)[C@H]1Cc2c(ccc3c2O[C@@H]2COc4cc(OC)c(OC)cc4[C@@H]2C3=O)O1 | -23.5 | 
Clc1ccc(COC(Cn2ccnc2)c2ccc(Cl)cc2Cl)cc1 (stereo not drawn) |  | 11.2 µM (active)
CC[N+](CC)(CC)CC | 1.33 | 
CC1OC(C)OC(C)O1 (stereo not drawn) |  | inactive
Oc1cccc2cccnc12 | -11.5 | 
Cc1ccc(-c2nc3ccc(C)cn3c2CC(=O)N(C)C)cc1 | -1.21 | 
CCOP(=S)(OCC)Oc1cc(C)nc(C(C)C)n1 | 1.13 | 
O=C(O)c1ccc2[nH]cc(CCCCN3CC=C(c4ccccc4)CC3)c2c1 | -5.88 | 
NCC(O)c1ccc(O)cc1 (stereo not drawn) | -12.9 | 
CN1C(=S)CN=C(c2ccccc2)c2cc(Cl)ccc21 | 5.16 | 
